Source: PubChem
Hits are enriched below; roughly 0.92% of the tested compounds scored in any of these assays.
APE1 inh: APE1 (human) endonuclease inhibition. recombinant APE1, TAMRA/BHQ-2 abasic DNA cleavage fluorescence. 350,000 compounds, 0.35% hits. P27695. AID 2517. Potency, µM (doses to about 65.8 µM), without a hit: at the highest dose activity change, negative = inhibition, usual class: inhibitors;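 further: plate controls were vehicle for no effect and reference inhibitor for full effect; nearly all actives have a fitted effect of over 55% in size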
Target sequence (P27695 whole entry, looked up): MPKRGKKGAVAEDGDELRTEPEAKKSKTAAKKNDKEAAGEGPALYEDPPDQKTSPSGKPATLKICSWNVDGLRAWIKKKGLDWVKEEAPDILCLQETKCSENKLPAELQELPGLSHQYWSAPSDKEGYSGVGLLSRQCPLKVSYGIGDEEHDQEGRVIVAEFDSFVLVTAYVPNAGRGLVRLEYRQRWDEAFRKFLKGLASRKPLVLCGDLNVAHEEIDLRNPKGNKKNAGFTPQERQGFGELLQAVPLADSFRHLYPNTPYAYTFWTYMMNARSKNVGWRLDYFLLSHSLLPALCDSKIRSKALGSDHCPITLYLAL
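Enzyme (0.75 nM final) and test compound are incubated 15 min at room temperature before adding 50 nM quenched THF abasic-site duplex. Cleavage dequenches TAMRA, followed at 525/598 nm over three reads one minute apart.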
BLM helicase inh: blocks DNA unwinding by human BLM helicase; Potency, µM (titrated, usually from 56.1 µM), inactives show top-dose activity change, negative = inhibition, actives largely listed as inhibitors; P54132; 350,000 compounds, 0.2% hits; AID 2528; recombinant BLM DNA unwinding, fluorescence dequenching;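 further: plate controls were vehicle for no effect and no enzyme for full effect; nearly all actives have a fitted effect of over 35% in size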
TDP1 block: TDP1 (human) enzyme inhibition; Potency, µM (titrated, usually from 130 µM), for inactives: top-dose activity change, negative = inhibition, most hits filed as inhibitors; Q9NUW8; 350,000 compounds, 0.28% hits; recombinant TDP1, AlphaScreen DNA substrate cleavage; further: nearly all actives have a fitted effect of over 40% in size
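Here, a 5' biotin and 3' phosphotyrosine-FITC DNA oligonucleotide reports Tdp1 activity: intact substrate bridges AlphaScreen beads, while cleavage leaves a 3' phosphate and drops signal. All incubations at room temperature.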
RECQ1 inh-1: RECQ1 (human) helicase inhibition; RECQ1 DNA unwinding, red fluorescence kinetic read; Potency, µM (titrated, usually from 57.3 µM), for inactives: at the top dose activity, negative = inhibition, actives largely listed as inhibitors; 240,000 compounds, 0.54% hits; AID 2549;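 further: plate controls were vehicle for no effect and no enzyme for full effect; nearly all actives have a fitted effect of over 30% in size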
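50 nM RECQ1T1 preincubated 15 min with compound in Tris pH 8.0 buffer with MgCl2, DTT, Tween-20 and 2.5 ug/ml poly(dI-dC); started with 200 nM TAMRA/BHQ-2 forked duplex and 2 mM ATP. Unwinding read as fluorescence (525/598 nm), two reads 2 h apart.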
FEN1 inh: human FEN1 inhibition; P39748; Recombinant FEN1 flap cleavage, fluorescence, 15 min; Potency, µM (top dose mostly 114 µM), inactives show top-dose activity change, negative = inhibition, most hits filed as inhibitors; 390,000 compounds, 0.35% hits; AID 588795; further: nearly all actives have a fitted effect of over 65% in size
Target sequence (P39748 whole entry, looked up): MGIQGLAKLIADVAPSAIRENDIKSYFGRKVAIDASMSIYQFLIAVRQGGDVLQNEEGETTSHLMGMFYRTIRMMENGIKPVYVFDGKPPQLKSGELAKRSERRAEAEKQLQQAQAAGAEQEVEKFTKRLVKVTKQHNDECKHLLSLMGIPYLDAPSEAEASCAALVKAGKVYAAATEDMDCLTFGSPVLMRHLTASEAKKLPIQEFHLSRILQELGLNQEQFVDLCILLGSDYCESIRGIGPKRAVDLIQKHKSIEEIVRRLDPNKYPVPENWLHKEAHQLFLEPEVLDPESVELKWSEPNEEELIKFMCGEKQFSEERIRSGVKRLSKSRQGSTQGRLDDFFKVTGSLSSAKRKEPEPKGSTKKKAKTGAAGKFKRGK
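Recombinant FEN1 (10 nM) was preincubated with pin-transferred compounds for 15 min at room temperature, then flap DNA substrate (50 nM final) was added. Plates were read at 0 and 15 min, and normalized concentration–response data were fitted to a four-parameter Hill equation.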
RECQ1 conf: confirmation of human RECQ1 helicase inhibitors; shares compounds with RECQ1 inh-1; RECQ1 helicase DNA unwinding, fluorescence; Potency, µM (doses to about 229 µM), for the others: at the highest dose activity change, negative = inhibition, usual class: inhibitors; 610 compounds, 28% hits; further: nearly all actives have a fitted effect of over 45% in size
ADP FP counter: displaces ADP in a fluorescence polarization counter-screen for RECQ1 hits; ADP fluorescence polarization displacement counterscreen; 530 compounds, 27% hits; shares compounds with RECQ1 inh-1; Potency, µM (top dose mostly 228 µM), without a hit: at the top dose activity change, negative = inhibition, usual class: inhibitors; further: nearly all actives have a fitted effect of over 45% in size
RECQ1 inh-2: confirmation of human RECQ1 helicase inhibitors | shares compounds with RECQ1 inh-1 | recombinant RECQ1 DNA unwinding, red fluorescence | Potency, µM (top dose mostly 119 µM), inactives show at the top dose activity, negative = inhibition, usual class: inhibitors | 1,100 compounds, 15% hits; further: nearly all actives have a fitted effect of over 50% in size
Numbers without * were called inactive; [ ] = remark or other dose. The call rests on the fitted dose curve; in most records, active means well fitted curve in the direction sought with a large enough effect; inconclusive means small, poorly fitted or top-dose-only effect, or another doubt; inactive means no such curve, though single readings can be large; an effect the other way counts as inactive or inconclusive. Unless noted, on the % scale 0 is the no-effect control and ±100 the full control effect; potency means the concentration at half of the fitted maximal effect.

Results for COc1cc(Cl)c(C)cc1NC(=O)CSCC#N ?
APE1 inh: 5%; BLM helicase inh: 1%; TDP1 block: 5%[56.1 µM]; RECQ1 inh-1: inactive; FEN1 inh: 0%

How did COC(=O)c1cccc(C(=O)Oc2cccc(Br)c2)n1 do in these assays?
APE1 inh: -1%; BLM helicase inh: 0%; TDP1 block: -1%; RECQ1 inh-1: 14µM*; FEN1 inh: -3%; RECQ1 conf: 11%[114 µM]; ADP FP counter: 28%[91.9 µM]; RECQ1 inh-2: -5%

What do the screens show for `CS/C(=N\S(=O)(=O)c1cccs1)NC(=O)CSc1nc2ccccc2s1`?
APE1 inh: 6%; BLM helicase inh: -22%; TDP1 block: -6%; RECQ1 inh-1: inconclusive; FEN1 inh: inconclusive; RECQ1 inh-2: inconclusive

What do the screens show for `Cc1ccc(NS(=O)(=O)c2ccc3c(c2)CCN(C(=O)C(F)(F)F)C3)cc1C`?
TDP1 block: 0%

What do the screens show for `Cc1cc2ccc(Cl)nc2nc1C`?
FEN1 inh: 17%

Results for Cc1cc(C)c2nc(-c3ccccn3)cc(C(=O)Nc3ccc(S(=O)(=O)Nc4cc(C)on4)cc3)c2c1 ?
APE1 inh: inconclusive; BLM helicase inh: inconclusive; TDP1 block: 2%; RECQ1 inh-1: 25µM*; FEN1 inh: inconclusive; RECQ1 inh-2: inconclusive

What do the screens show for `CC(C)C1Nc2ccc(C(=O)O)cc2C2C=CCC21` (configuration not stated)?
APE1 inh: 4%; BLM helicase inh: -7%; TDP1 block: 4%; RECQ1 inh-1: 13%; FEN1 inh: inconclusive

What do the screens show for `COc1cccc(C(C(=O)NCc2ccco2)N(C(=O)Cn2nnc3ccccc32)C2CC2)c1OC` (configuration not stated)?
APE1 inh: 0%; BLM helicase inh: -1%; TDP1 block: 1%; RECQ1 inh-1: inconclusive; FEN1 inh: 9%; RECQ1 inh-2: -11%

How did c1ccc(Cn2nnc3c(N4CCCCCC4)ncnc32)cc1 do in these assays?
APE1 inh: 8%; BLM helicase inh: 1%; TDP1 block: -2%; RECQ1 inh-1: inconclusive; FEN1 inh: -22%; RECQ1 inh-2: -12%

What do the screens show for `Cc1ccc(NC(=O)N/C=C/c2ccco2)cc1`?
APE1 inh: inconclusive; BLM helicase inh: 0%; TDP1 block: -13%; RECQ1 inh-1: inconclusive; FEN1 inh: -15%; RECQ1 inh-2: inconclusive

What do the screens show for `O=S(=O)(Cc1ccccc1)N1CCN(c2nc(-c3cccs3)nc3ccccc23)CC1`?
TDP1 block: 1%; FEN1 inh: 10%

What do the screens show for `CCOc1ccc(S(=O)(=O)Nc2nc3ccccc3nc2-n2ccc(=NC(=O)c3ccccc3C)cc2)cc1`?
APE1 inh: -4%; BLM helicase inh: -16%; TDP1 block: 4%; RECQ1 inh-1: inconclusive; FEN1 inh: 1%; RECQ1 inh-2: -2%

How did CN(C)c1ccc(/C=C2\SC(=O)N(CCc3nnc(N)s3)C2=O)cc1 do in these assays?
APE1 inh: -3%; BLM helicase inh: -8%; RECQ1 inh-1: inconclusive; FEN1 inh: 2%; RECQ1 inh-2: inconclusive

How did COc1ccc2c(c1)Cc1sc(NC(C)=O)nc1-2 do in these assays?
APE1 inh: -5%; BLM helicase inh: -11%; TDP1 block: 7%; RECQ1 inh-1: 11%; FEN1 inh: -11%

Results for CCOC(=O)c1ccc(N2C(=O)c3n[nH]c(-c4ccco4)c3C2c2ccc([N+](=O)[O-])cc2)cc1 (configuration not stated) ?
APE1 inh: -10%; BLM helicase inh: -10%; TDP1 block: 6%; RECQ1 inh-1: inconclusive; FEN1 inh: 1%; RECQ1 inh-2: -19%

Results for O=C(Cc1cccs1)NC1C(=O)N2C(C(=O)[O-])=C(C[n+]3ccccc3)CSC12 (configuration not stated) ?
BLM helicase inh: -22%; TDP1 block: 2.2µM*; RECQ1 inh-1: inconclusive; RECQ1 conf: inconclusive; ADP FP counter: 6.3µM*

Results for O=C(O)c1ccc2c(c1)C(=O)N(c1cccc(C(=O)/C=C/c3ccccc3)c1)C2=O ?
APE1 inh: 23%; BLM helicase inh: -11%; TDP1 block: -1%; RECQ1 inh-1: 6.3µM*; FEN1 inh: inconclusive; RECQ1 conf: inconclusive; ADP FP counter: 3%[91.9 µM]; RECQ1 inh-2: inconclusive

How did O=C(OCc1nnc(-c2ccccc2)o1)c1ccc(S(=O)(=O)NCc2ccco2)cc1 do in these assays?
APE1 inh: inconclusive; BLM helicase inh: -12%; TDP1 block: -3%; RECQ1 inh-1: 40µM*; FEN1 inh: -12%; RECQ1 inh-2: inconclusive

What do the screens show for `Cn1nc(C(=O)Nc2nc3ccccc3[nH]2)c2ccccc2c1=O`?
APE1 inh: 2%; BLM helicase inh: -15%; TDP1 block: 7%; RECQ1 inh-1: inconclusive; FEN1 inh: -15%; RECQ1 inh-2: inconclusive

Results for c1ccc(Nc2cccc3c(Nc4ccccc4)cccc23)cc1 ?
APE1 inh: -7%; BLM helicase inh: -20%; TDP1 block: 10%; RECQ1 inh-1: inconclusive; FEN1 inh: -8%; RECQ1 inh-2: -15%

Results for O=C(O)C/C(=C\c1ccc(N2CCOCC2)c([N+](=O)[O-])c1)c1nc2ccccc2s1 ?
APE1 inh: -2%; BLM helicase inh: -14%; TDP1 block: 3%; RECQ1 inh-1: -20%; FEN1 inh: -6%; RECQ1 conf: 112µM*; ADP FP counter: inconclusive

How did CC(C)(C)n1ncc2c(=O)n(Cc3ccc(F)cc3F)cnc21 do in these assays?
APE1 inh: -2%; FEN1 inh: -19%

Results for CCc1ccc(NC(=O)CC2C(=O)N(c3ccc(Cl)cc3)C(=O)N2Cc2ccco2)cc1 (configuration not stated) ?
BLM helicase inh: -11%; TDP1 block: 6%; FEN1 inh: -20%

What do the screens show for `COc1ccccc1C(=O)Nc1cccc(OCc2cc(=O)n3ccccc3n2)c1`?
BLM helicase inh: -5%; TDP1 block: 5%; FEN1 inh: 6%

What do the screens show for `COc1ccc(CN(C(=O)/C=C/c2ccco2)C2CCS(=O)(=O)C2)cc1` (configuration not stated)?
APE1 inh: inconclusive; BLM helicase inh: -24%; TDP1 block: -1%; RECQ1 inh-1: inconclusive; FEN1 inh: -23%; RECQ1 inh-2: inconclusive

How did Cc1csc(NC(=O)CSc2nnc(-c3ccc(S(=O)(=O)N4CCCC4)cc3)o2)n1 do in these assays?
APE1 inh: 0%; BLM helicase inh: 1%; TDP1 block: 5%; RECQ1 inh-1: -1%; FEN1 inh: -10%; RECQ1 conf: 8%; ADP FP counter: 11%
